Screens: PubChem, National Center for Advancing Translational Sciences (NCATS)
Six1-Eya2 inh = qHTS Assay for Inhibitors of the Six1/Eya2 Interaction; Homeobox protein SIX1 (Homo sapiens) + Protein phosphatase EYA2 (Homo sapiens), …; AlphaScreen GST-Six1/His-Eya2 binding, biochemical; hits give low values; activity change, % (test concentration not listed); 360,000 tested, 0.56% active; in the data active = activity change below about -65%; inconclusive = mostly about -30% to -63%
Target sequence (O00167 whole entry, looked up): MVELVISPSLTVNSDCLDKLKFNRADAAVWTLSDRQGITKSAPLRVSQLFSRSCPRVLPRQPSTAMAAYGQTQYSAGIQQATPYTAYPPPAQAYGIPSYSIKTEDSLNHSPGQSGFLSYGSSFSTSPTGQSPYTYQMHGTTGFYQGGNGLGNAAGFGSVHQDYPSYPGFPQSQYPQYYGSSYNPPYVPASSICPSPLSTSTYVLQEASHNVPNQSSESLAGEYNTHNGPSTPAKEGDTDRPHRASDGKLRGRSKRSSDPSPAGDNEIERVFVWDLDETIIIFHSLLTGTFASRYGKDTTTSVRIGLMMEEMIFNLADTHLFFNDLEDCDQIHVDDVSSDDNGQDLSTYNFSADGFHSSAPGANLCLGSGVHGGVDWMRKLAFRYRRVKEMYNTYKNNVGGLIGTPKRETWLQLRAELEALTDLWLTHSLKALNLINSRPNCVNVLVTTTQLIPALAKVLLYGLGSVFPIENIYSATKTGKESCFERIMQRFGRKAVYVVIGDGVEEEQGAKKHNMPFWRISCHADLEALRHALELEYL
Target sequence (Q15475 whole entry, looked up): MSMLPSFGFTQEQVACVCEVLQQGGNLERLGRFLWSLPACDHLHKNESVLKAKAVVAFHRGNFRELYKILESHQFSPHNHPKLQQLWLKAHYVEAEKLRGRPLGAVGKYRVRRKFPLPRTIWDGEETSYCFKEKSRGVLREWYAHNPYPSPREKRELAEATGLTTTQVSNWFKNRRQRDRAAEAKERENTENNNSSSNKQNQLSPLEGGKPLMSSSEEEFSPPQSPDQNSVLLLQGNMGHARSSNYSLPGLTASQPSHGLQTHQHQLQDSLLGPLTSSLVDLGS
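Homogeneous AlphaScreen proximity assay pairing GST-Six1 with His-tagged Eya2 (added as 5X mix: 250 nM and 500 nM) in 50 mM Tris pH 8.0, 300 mM NaCl, 1 mM TCEP. Glutathione donor and nickel acceptor beads; 1 h, 37 °C, dark.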
DT40 TDP1 no CPT = qHTS for Inhibitors of human tyrosyl-DNA phosphodiesterase 1 (TDP1): qHTS in cells in absence of CPT; DT40 Tdp1-/- hTDP1 cells, no CPT, ATP luminescence, 48 h; Potency, µM (series often up to 46.2 µM), actives largely listed as inhibitors; 420,000 tested, 15% active; AID 686978, 2013; also: nearly all actives have a fitted effect of over 55% in size
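Growth of hTDP1-complemented DT40 Tdp1-knockout cells is measured by ATP luminescence after at least 48 hr compound exposure at 37 °C, with DMSO substituting for the 20 nM CPT used in the parallel screen.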
TDP1 inh = qHTS Assay for Inhibitors of Tyrosyl-DNA Phosphodiesterase (TDP1); AID 485290, 2010; recombinant TDP1, AlphaScreen DNA substrate cleavage; Tyrosyl-DNA phosphodiesterase 1 (Homo sapiens), Q9NUW8; Potency, µM (highest dose often 130 µM), usual class: inhibitors; 350,000 tested, 0.28% active; also: nearly all actives have a fitted effect of over 40% in size
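Here, a 5' biotin and 3' phosphotyrosine-FITC DNA oligonucleotide reports Tdp1 activity: intact substrate bridges AlphaScreen beads, while cleavage leaves a 3' phosphate and drops signal. All incubations at room temperature.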
IL1B secr inh = qHTS for Inhibitors of Inflammasome Signaling: IL-1-beta AlphaLISA Primary Screen; THP-1 LPS/ATP IL-1B secretion, AlphaLISA, 16 h; hits give low values; 360,000 tested, 4.7% active; activity change, % at 57.5 µM; in the data active = activity change below about -50%; inconclusive = mostly about -30% to -49%
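Secreted IL-1B measured by AlphaLISA bead assay after 16 h compound exposure of THP-1 cells; compounds (final up to 57.5 uM) added 1 h before LPS (250 ng/mL) and ATP (1.25 mM) stimulation; lower signal means less secretion.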
CtBP-E1A inh = qHTS Assay for Inhibitors of the CtBP/E1A Interaction | activity change, % (no concentration beside the values) | 340,000 tested, 0.49% active | AlphaScreen GST-E1A/His-CtBP binding, 1536-well; hits give low values; in the data active = activity change below about -65%; inconclusive = mostly about -30% to -63%
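AlphaScreen with 125 nM GST-E1A and 125 nM His-CtBP (5X stocks) in Tris pH 8.0, 300 mM NaCl, BSA, Tween 20, TCEP. Compounds preincubated 2 h at 37 deg C, then glutathione donor/nickel acceptor beads added for 1 h at 37 deg C in dark.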
DT40 TDP1 CPT = qHTS for Inhibitors of human tyrosyl-DNA phosphodiesterase 1 (TDP1): qHTS in cells in presence of CPT; chicken DT40 Tdp1-/-;hTDP1 cells + 20 nM CPT, ATP luminescence, 48 h; Potency, µM (doses to about 46.2 µM), most hits filed as inhibitors; 420,000 tested, 12% active; AID 686979, 2013; also: nearly all actives have a fitted effect of over 55% in size
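Chicken DT40 Tdp1-/- cells complemented with human TDP1, 400 cells/well, exposed to compounds plus 20 nM camptothecin for at least 48 h at 37 C; viability read as ATP content by CellTiter-Glo luminescence.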
Large screens that a line does not name were inactive. Rows were chosen to be rich in hits. Some 18% of all compounds tested hit in one or more screens of this group. Unless noted, calls follow the shape of the dose curve; as a rule, active = well fitted curve in the direction sought with a large enough effect; inconclusive = small, poorly fitted or top-dose-only effect, or another doubt; inactive = no such curve, though single readings can be large; an effect the other way counts as inactive or inconclusive.

Cn1c(=O)[nH]c(=O)c2c1nc(NCCN)n2CCOc1ccccc1	DT40 TDP1 no CPT 13µM, DT40 TDP1 CPT inconclusive (no result: TDP1 inh)
Cc1ccc(SCc2c(-c3ccccc3)nn(C)c2Cl)cc1	DT40 TDP1 no CPT 16µM, DT40 TDP1 CPT inconclusive
Clc1ccc(-c2csc(NNC3=NCCCCC3)n2)cc1	DT40 TDP1 no CPT 16µM, IL1B secr inh -77, DT40 TDP1 CPT inconclusive
CCOc1ccc(NC(=O)N(C2CCCCC2)C2CCN(C(C)=O)CC2)cc1	none (no result: TDP1 inh)
CC(=O)N(\C=C/C=C/C=C1\Sc2ccccc2C1=O)c1ccccc1	DT40 TDP1 no CPT 13µM, DT40 TDP1 CPT 29µM
CCCN(CCC)C(=O)CSc1nc2ccccc2c(=O)n1Cc1ccco1	DT40 TDP1 no CPT 20.6µM, DT40 TDP1 CPT 18.4µM (no result: Six1-Eya2 inh, IL1B secr inh, CtBP-E1A inh)
Cc1ccc(C(=O)NCc2ccccc2)cc1NC(=O)c1nsc2ccccc12	DT40 TDP1 no CPT 16µM, DT40 TDP1 CPT inconclusive (no result: Six1-Eya2 inh, IL1B secr inh, CtBP-E1A inh)
O=C(NCc1ccccc1)C1CCCN1C(=O)Nc1ccccc1[N+](=O)[O-] (configuration not stated)	none (no result: TDP1 inh)
Cc1ccnc(NS(=O)(=O)c2ccc(NC(=O)C3CC3)cc2)n1	none
COC(=O)c1ccc(NC(=S)Nc2ccc3ccccc3c2)cc1	none
CCCCNC(=O)C(C#N)c1nc2ccccc2nc1N1CCN(Cc2ccc3c(c2)OCO3)CC1 (configuration not stated)	none (no result: TDP1 inh)
Cc1ccccc1NC(=O)c1cc(-c2ccco2)nc2ccccc12	DT40 TDP1 no CPT inconclusive (no result: TDP1 inh, IL1B secr inh)
CC1CCc2nc(NC(=O)C3COc4ccccc4O3)sc2C1 (configuration not stated)	DT40 TDP1 no CPT 21µM, DT40 TDP1 CPT 16µM
CN(C)C(CNC(=O)CCc1nc2cc(Cl)ccc2n(Cc2ccccc2)c1=O)c1ccccc1 (configuration not stated)	DT40 TDP1 no CPT 16µM, IL1B secr inh -67, DT40 TDP1 CPT inconclusive
CN1CCc2nc3sc(C(=O)c4ccc(F)cc4)c(N)c3cc2C1	DT40 TDP1 no CPT inconclusive, DT40 TDP1 CPT inconclusive (no result: Six1-Eya2 inh, IL1B secr inh, CtBP-E1A inh)
Cc1ccc(S(=O)(=O)N(C)c2ccc(C(=O)N3CCc4ccccc4C3)cc2)cc1	DT40 TDP1 no CPT inconclusive, IL1B secr inh -62, DT40 TDP1 CPT inconclusive
CO[C@H]1C[C@@H]2CC[C@@H](C)[C@@](O)(O2)C(=O)C(=O)N2CCCC[C@H]2C(=O)O[C@H]([C@H](C)C[C@@H]2CC[C@@H](O)[C@H](OC)C2)CC(=O)[C@H](C)/C=C(\C)[C@@H](O)[C@@H](OC)C(=O)[C@H](C)C[C@H](C)/C=C/C=C/C=C/1C	DT40 TDP1 no CPT inconclusive, DT40 TDP1 CPT 4.5µM (no result: Six1-Eya2 inh, TDP1 inh, IL1B secr inh, CtBP-E1A inh)
Oc1ccc(/C=N/N=C/c2ccc(O)cc2)cc1	none
CC(C)N(CCNC(=O)COc1ccc2oc3c(c2c1)CCCC3)C(C)C	DT40 TDP1 no CPT 23.1µM, IL1B secr inh -77.3, DT40 TDP1 CPT inconclusive
CCCC(=O)Nc1ccc2c(c1)nc(CN1CCN(C(=O)OCC)CC1)n2C	none (no result: TDP1 inh)
Cc1cccc(C(=O)N(Cc2nc3ccccc3c(=O)[nH]2)C2CCCCC2)c1	DT40 TDP1 no CPT inconclusive, DT40 TDP1 CPT inconclusive
CCOc1ccccc1Nc1nnc(SCC(=O)Nc2cccc(S(=O)(=O)NC3=NCCCCC3)c2)s1	DT40 TDP1 no CPT 18.4µM, DT40 TDP1 CPT 23.1µM
COc1ccccc1/C=C/CN1CCC(n2nccc2NC(=O)CCc2ccccc2)CC1	DT40 TDP1 no CPT 12µM, DT40 TDP1 CPT 15µM (no result: CtBP-E1A inh)
Cc1ccc(C)c(N/C(N)=N/c2nc(C)cc(C)n2)c1	DT40 TDP1 no CPT 13µM, IL1B secr inh -111, DT40 TDP1 CPT 21µM
COc1cccc(-c2c(-c3cc(OC)cc(OC)c3)n(C)c3ccc(Br)cc23)c1	none
CCc1ccc2nc(/N=C(\N)NC(=O)c3ccccc3)nc(C)c2c1	DT40 TDP1 no CPT 16µM, DT40 TDP1 CPT inconclusive
Cc1ccc(-n2ncc3c(NC4CCCCC4)ncnc32)cc1C	DT40 TDP1 no CPT inconclusive, DT40 TDP1 CPT inconclusive (no result: Six1-Eya2 inh, IL1B secr inh, CtBP-E1A inh)
O=C(NCC1CCCCC1)c1cc(Br)ccc1Cl	DT40 TDP1 no CPT inconclusive
COc1ccc(-n2cc(C(=O)NCCc3ccc(C)cc3)c3ccccc3c2=O)cc1	DT40 TDP1 no CPT 21µM, DT40 TDP1 CPT inconclusive (no result: Six1-Eya2 inh, IL1B secr inh, CtBP-E1A inh)
N#Cc1cccc(NC(=O)CC2CCCCC2)c1	none
